SMILES strings stand for the structures.

Assay [1] deals with Human papillomavirus type 1a protein E7 (residues 44-93). Put plainly: HPV1a E7 fragment binders on microarrays, primary screen, biochemical, small-molecule microarray, residues 44-93, 635 nm fluorescence (AID 1108).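 Note: E7 fragment applied at 1 µg/mL in TBST for 1 h at 4 C; score combines spot fluorescence with its signal to noise ratio.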 Particulars: small-molecule microarray binding, fluorescence 635 nm; higher = more signal.
Assay [2] can be described thus: modulators of HCV replicon luciferase signal, primary screen, HCV replication inhibitor project, Huh7 cells, luciferase reporter (AID 1109).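 Note: huh7 hepatoma cells harbouring a luciferase neomycin HCV replicon reporter; luciferase luminescence as measure of HCV replicon replication; test concentration not given here.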 As to conditions: 48 h, higher = more signal. (In general: A replicon is a self-replicating genome or part of one, used to study replication in cells.)
In assay [3] the target is Left-right determination factor 2 (Homo sapiens) (UniProt O00292). The assay is described as follows: LEFTY2 binders on small-molecule microarrays, primary screen, biochemical, small-molecule microarray, 635 nm fluorescence scan (AID 1110). As to conditions: LEFTY2 binding, higher = more signal.
Left-right determination factor 2 (Homo sapiens), sequence (O00292 whole entry, looked up): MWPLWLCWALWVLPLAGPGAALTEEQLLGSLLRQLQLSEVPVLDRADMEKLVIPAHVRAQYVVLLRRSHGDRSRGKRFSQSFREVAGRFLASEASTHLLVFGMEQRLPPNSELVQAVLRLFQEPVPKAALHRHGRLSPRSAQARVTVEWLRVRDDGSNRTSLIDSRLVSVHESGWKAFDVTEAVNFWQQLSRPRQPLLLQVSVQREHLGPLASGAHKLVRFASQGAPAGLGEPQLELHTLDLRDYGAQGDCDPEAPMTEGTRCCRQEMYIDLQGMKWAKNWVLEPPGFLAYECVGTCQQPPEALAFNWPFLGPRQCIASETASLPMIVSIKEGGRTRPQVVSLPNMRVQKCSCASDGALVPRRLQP
The target in assay [4] is Calmodulin-1 (Homo sapiens) (UniProt P0DP23). The assay is described as follows: CALM1 binders on microarrays, EGTA buffer, profiling panel, biochemical, small-molecule microarray, Cy5-labelled CALM1 (AID 1111).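 Note: labelled calmodulin applied in Tris saline Tween buffer holding calcium plus EGTA and DTT.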 Particulars: Cy5-CALM1 binding fluorescence, higher = more signal.
The target is the same in assay [5]. Put plainly: calcium-bound CALM1 binders on microarrays, profiling panel, artefact control for SMM control-protein annotation, biochemical, small-molecule microarray, Cy5-labelled CALM1, plus calcium (AID 1112).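 Note: score merges spot fluorescence with signal to noise from triplicate slides.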 Particulars: Cy5-CALM1 binding fluorescence, higher = more signal.
Assay [6] is described as follows: small-molecule microarray binders of probe aWnt5a, primary screen, biochemical, biotinylated probe, 635/667 nm fluorescence (AID 1113).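 Note: score merges 667 nm fluorescence intensity with signal-to-noise per printed feature.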 As to conditions: higher = more signal.
Assay [7] in a line: small-molecule microarray binders of probe aShh, primary screen, biochemical, biotinylated probe, 635/667 nm fluorescence (AID 1114).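 Note: probe is biotin-labelled aShh protein from a stem cell growth factor screen; measures binding of labelled protein to compounds printed on the slide; score merges feature fluorescence at 667 nm with signal-to-noise.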 Particulars: higher = more signal.
Assay [8] is described as follows: small-molecule microarray binders of probe aNog, primary screen, biochemical, biotinylated probe, 635/667 nm fluorescence (AID 1115).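 Note: probe is biotinylated aNog protein used at 0.15 µg/mL for 1 h at 4 C; z-score combines 667 nm fluorescence of each spot with its signal to noise.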 Particulars: higher = more signal.
Assay [9] has as its target Torsin-1A-interacting protein 1 (Homo sapiens) (UniProt Q5JTV8). Put plainly: LAP1 binders from COS7 cell lysate, primary screen, small-molecule microarray, 635/667 nm fluorescence (AID 1116). Particulars: COS7-hLAP1 lysate binding, 635 nm fluorescence, higher = more signal.
Assay [10] has as its target Alpha-bungarotoxin (Bungarus multicinctus) (UniProt P60615). The assay is described as follows: alpha-bungarotoxin binders on microarray, profiling panel, artefact control for SMM control protein annotation, biochemical, small-molecule microarray, Alexa647 label, 635/667 nm fluorescence (AID 1117). Particulars: alpha-BTX-A647 binding fluorescence, higher = more signal.

Torsin-1A-interacting protein 1 (Homo sapiens), sequence (Q5JTV8 whole entry, looked up): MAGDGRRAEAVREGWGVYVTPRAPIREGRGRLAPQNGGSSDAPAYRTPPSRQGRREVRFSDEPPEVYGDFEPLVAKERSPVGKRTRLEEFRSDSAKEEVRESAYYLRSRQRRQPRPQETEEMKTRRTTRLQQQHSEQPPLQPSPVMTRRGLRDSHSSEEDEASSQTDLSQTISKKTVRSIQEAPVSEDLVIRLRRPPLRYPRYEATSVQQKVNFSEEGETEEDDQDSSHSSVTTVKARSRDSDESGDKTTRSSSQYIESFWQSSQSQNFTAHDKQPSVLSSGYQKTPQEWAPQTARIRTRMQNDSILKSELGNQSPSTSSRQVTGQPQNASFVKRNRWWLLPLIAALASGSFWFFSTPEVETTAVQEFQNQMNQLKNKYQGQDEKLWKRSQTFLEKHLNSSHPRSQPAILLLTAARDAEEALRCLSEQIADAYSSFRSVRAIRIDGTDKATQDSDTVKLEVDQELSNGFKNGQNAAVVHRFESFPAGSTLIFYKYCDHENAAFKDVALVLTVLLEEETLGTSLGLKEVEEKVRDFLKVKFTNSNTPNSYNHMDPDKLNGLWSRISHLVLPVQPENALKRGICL
Alpha-bungarotoxin (Bungarus multicinctus), sequence (P60615 whole entry, looked up): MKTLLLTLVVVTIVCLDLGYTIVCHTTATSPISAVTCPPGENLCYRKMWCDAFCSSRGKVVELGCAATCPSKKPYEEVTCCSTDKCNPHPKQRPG

As to `O=C1O[C@@H](c2ccccc2)[C@@H](c2ccccc2)N2[C@@H](c3ccc(O)cc3)[C@]3(C(=O)Nc4ccccc43)[C@@H](C(=O)N3CCCCCCC3)[C@H]12`, the composite z-score in [1] turned out to be 1.47; in assay [3], 0.695; in [4], 2.86; in assay [5], 1.61; in assay [6] it was 1.37; in assay [7], 2.07. The composite z-score in assay [8] was -0.531; in [9], 4.6; in assay [10] it was 3.12. Moreover, the z-score in [2] is -1.93.

Consider `COCCCNC(=O)[C@@]1(Sc2ccc(C)cc2)CC(=O)N(Cc2ccccc2)[C@@H]1c1ccc(CO)cc1`, for which the composite z-score is 0.0655 in assay [1]; -0.993 in [3]; -0.488 in [4]; -0.58 in assay [5]; -0.0221 in assay [6]; -0.0324 in assay [7]. For the same molecule, the composite z-score was 0.336 in [8], -0.36 in assay [9] and -0.941 in assay [10]. In assay [2], this molecule showed a z-score of -1.29.

For `C#C[C@H](O[Si](C#CCCCCCC)(C(C)C)C(C)C)c1ccccc1`, the composite z-score in [1] is 0.228; in assay [3], -0.234; in assay [4] it was -0.302; in [5] it was -0.351; in assay [6], -0.131; in assay [7], -0.341. Further, the composite z-score in assay [8] was 0.167; in assay [9], -0.0173; in assay [10], 0.0612. The z-score in assay [2] was determined as 0.242.

In the case of `CCN(CC)c1ccc(N2CC=CC34O[C@@H]5C=CCOC(=O)[C@@H]5[C@H]3C(=O)N(CCCCCO)[C@@H]4C2=O)cc1` (stereo not given in full), the composite z-score in [1] is 0.221; in assay [3], -0.938; in [4] it was -0.385; in [5] it was -0.0559; in [6] it was 0.195; in [7], 0.147. For the same molecule, the composite z-score in assay [8] was 0.277; in assay [9] it was 0.975; in assay [10] it was -1.28. The same molecule came in with a z-score in assay [2] of -0.323.

Turning to `C=CCN1C(=O)[C@@]2(O[C@@H](CCO)[C@H]([Si](C)(C)c3ccc(OC)cc3)[C@H]2C)c2cc(N3C(=O)COc4ccccc43)ccc21`, the composite z-score in [1] is 1.33; in assay [3] it was 0.345; in assay [4] it was 0.695; in assay [5], -0.334; in [6], 0.149; in assay [7], -0.0626. The composite z-score in [8] was -0.292; in assay [9], 1.16; in [10] it was 0.445. The z-score in assay [2] was -5.18.

With `C=CCNC(=O)[C@H]1[C@@H]2C(=O)O[C@@H](c3ccccc3)[C@@H](c3ccccc3)N2[C@@H](c2ccc(OCCO)cc2)[C@]12C(=O)N(C(=O)OCCOC)c1ccc(C#CC3(O)CCCCCC3)cc12`, the composite z-score was 1.18 in assay [1]; 1.2 in assay [3]; 0.494 in assay [4]; -0.12 in [5]; 0.0342 in assay [6]; -0.0035 in assay [7]. The composite z-score in assay [8] was determined as 1.7; in [9] it was 1.07; in assay [10], 1.52. Besides, the z-score in [2] is -2.07.

In the case of `C=C(C)[C@@H]1CC=C(C(O)C2C=CC3C(=O)N(Cc4ccccc4)C(=O)C3N2n2cnnc2)CC1` (stereo not given in full), the composite z-score in [1] is 0.146; in assay [3], -0.485; in assay [4], 0.133; in [5] it was 0.3; in assay [6], 0.0077; in [7] it was -0.156. In addition, the composite z-score worked out at 0.499 in assay [8], 0.401 in assay [9] and 0.291 in assay [10]. Further, the z-score in assay [2] is -2.2.

As to `COc1ccc(C(=O)Nc2cccc(CN3C(=O)[C@@]4(O[C@@H](CCn5cc([C@H](O)c6ccccc6)nn5)[C@H]([Si](C)(C)c5ccc(OC)cc5)[C@H]4C)c4ccccc43)c2)cc1`, the composite z-score is -0.32 in assay [1]; 0.534 in assay [3]; -0.0819 in assay [4]; -0.346 in [5]; 0.0279 in assay [6]; -0.262 in assay [7]. The composite z-score in assay [8] is -0.205; in assay [9], 0.485; in [10], 0.935. The z-score in [2] was -5.06.

Take `CC(=O)NCCCC[C@@H]1NC(=O)[C@@H]2C[C@H](C(=O)NCCCCCC[N+](C)(C)C)[C@H](c3cccc(OCCO)c3)N2C1=O`: the composite z-score was 1.39 in [1]; 0.996 in [3]; -0.145 in [4]; -0.711 in assay [5]; 0.158 in assay [6]; 0.0181 in [7]. The results for the composite z-score in assay [8], in [9] and in [10] were -0.0585, 1.05 and 1.75, respectively. The same molecule had a z-score in [2] of 0.625.

As for `CS(=O)(=O)CCOC(=O)C1=CC(c2ccc(CO)cc2)=CC(c2cccs2)N(Cc2cccc(OC(F)(F)F)c2)C=C1C(=O)OCCS(C)(=O)=O` (stereo not given), the composite z-score is 0.869 in assay [1]; 0.192 in [3]; 1.75 in assay [4]; 0.707 in assay [5]; 0.0044 in assay [6]; -0.102 in assay [7]. Further, the composite z-score is -0.475 in assay [8], 0.796 in [9] and 0.904 in assay [10]. In addition, the z-score in [2] is -2.19.

For the molecule `Cc1ccc(F)cc1S(=O)(=O)N[C@@H]1CCN(Cc2ccc(C(F)(F)F)cc2)C1`, the composite z-score is -0.237 in assay [1]; -0.0209 in assay [3]; -1.3 in [4]; -0.904 in [5]; -0.152 in [6]; 0.0723 in assay [7]. Moreover, the composite z-score in [8] was -0.311; in [9], -0.0249; in assay [10] it was -0.536. Further, the z-score in [2] is -2.01.

For the molecule `COc1ccc(C(=O)Nc2cccc(CN3C(=O)[C@@]4(O[C@@H](CC(=O)N5Cc6ccccc6C[C@H]5CO)[C@H]([Si](C)(C)c5ccc(OC)cc5)[C@H]4C)c4ccccc43)c2)cc1`, the composite z-score in assay [1] is -0.296; in [3], 0.904; in assay [4], -0.0023; in [5], -0.68; in [6], -0.0643; in [7] it was 0.353. Besides, the composite z-score in assay [8] came to 0.118; in [9] it was 0.965; in assay [10], 1.27. For the same molecule, the z-score in assay [2] is -3.74.

In the case of `CCCCCN1CC=CC23O[C@@H]4C=CCCOC(=O)C4[C@H]2C(=O)N(CCCO)[C@@H]3C1=O` (stereo not given in full), the composite z-score in [1] was -0.337; in assay [3], -0.43; in [4] it was -0.162; in assay [5], -0.591; in [6], -0.198; in assay [7], -0.283. Moreover, the figures for the composite z-score in assay [8], in assay [9] and in [10] were -0.0125, -0.643 and -0.546, respectively. In addition, the z-score in assay [2] was -0.726.

In the case of `COCCn1c(C(=O)N(C)C)cc2c1C[C@H]1CN(C(=O)c3ccccc3)[C@@](Cc3ccc(F)cc3)(C(=O)OC)[C@@H]21`, the composite z-score was 1.3 in [1]; -0.0863 in assay [3]; 0.487 in assay [4]; 0.666 in assay [5]; 0.0559 in assay [6]; 0.385 in assay [7]. The composite z-score in assay [8] worked out at 0.873; in assay [9], 0.153; in assay [10], 0.305. Further, in [2], the z-score was -0.285.

In the case of `CC(C)N1C(=O)c2ccccc2[C@](C)(C(=O)NCCCN(C)C)[C@@H]1c1ccc(CO)cc1`, the composite z-score in [1] is -0.0305; in assay [3], -0.553; in assay [4] it was 0.0958; in assay [5] it was -0.0609; in [6], -0.152; in assay [7], -0.214. The composite z-score is -0.546 in assay [8], 4.42 in [9] and 1.28 in assay [10]. The molecule also gave a z-score in [2] of -0.104.

Consider `CC(C)[Si]1(C(C)C)O[C@@H](c2ccccc2)c2cc(-c3ccc(-c4ccc(Cl)c(Cl)c4)o3)nc(CCc3ccccc3)c21`, for which the composite z-score was 0.0027 in assay [1]; -1.32 in assay [3]; -0.411 in [4]; 0.873 in assay [5]; -0.152 in [6]; 0.0141 in [7]. The composite z-score in assay [8] was -0.0118; in assay [9], -0.193; in assay [10], -1.17. Further, in [2], the z-score is -2.07.

For the molecule `C[N+](C)(C)CCCCNC(=O)[C@H]1C[C@H]2C(=O)N3CCC[C@H]3C(=O)N2[C@H]1c1ccc(O)cc1`, the composite z-score in assay [1] is 0.257; in assay [3], 1.28; in assay [4], -0.546; in assay [5], -0.368; in assay [6] it was -0.0236; in assay [7], -0.0146. For the same molecule, the composite z-score in [8] was -0.0662; in assay [9], 2.01; in assay [10], 1.57. For the same molecule, the z-score in [2] was -1.25.

Source of the values: PubChem BioAssay.
